Measurements published in PubChem BioAssay (EPA / NIEHS).
Activity calls are given as the source filed them. Rule for the calls: active = hit-call score of the fitted dose curve at least 0.9, where 1 is the maximum; inactive = score below 0.9.

Tests used:
Details in all cases: mRNA level, 48 h; actives raise or lower the signal
[1] = read-out: solute carrier (SLC22A1), SLC22A1 (gene 6580); test: LTEA_HepaRG_SLC22A1: Life Technologies and Expression Analysis (LTEA) Assay for solute carrier (SLC22A1) using HepaRG (AID 2283524)
How it was run: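 Human HepaRG cells were plated 48 h, switched to serum-free induction medium, then exposed in duplicate for 48 h to 8-point half-log series from 100 uM in 0.5% DMSO. SLC22A1 mRNA measured by qRT-PCR, normalized to ACTB/GAPDH/POLR2A, fitted bidirectionally versus DMSO.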

[2] = read-out: Pyruvate Dehydrogenase Kinase 4 (PDK4), PDK4 (gene 5166); test: LTEA_HepaRG_PDK4: Life Technologies and Expression Analysis (LTEA) Assay for Pyruvate Dehydrogenase Kinase 4 (PDK4) using HepaRG (AID 2283525)
How it was run: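 Differentiated human HepaRG cells, pre-cultured 48 h, were exposed in duplicate for 48 h in serum-free induction medium to eight half-log concentrations up to 100 uM in 0.5% DMSO. PDK4 mRNA was quantified by qRT-PCR, normalized to ACTB, GAPDH and POLR2A, bidirectional fitting versus DMSO.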

[3] = read-out: NAD(P)H dehydrogenase [quinone] 1 (NQO1), NQO1 (gene 1728); test: LTEA_HepaRG_NQO1: Life Technologies and Expression Analysis (LTEA) Assay for NAD(P)H dehydrogenase [quinone] 1 (NQO1) using HepaRG (AID 2283526)
How it was run: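 Differentiated human HepaRG cells in serum-free induction medium, dosed in duplicate for 48 h at 8 half-log concentrations up to 100 uM in 0.5% DMSO. NQO1 mRNA by qRT-PCR normalized to ACTB, GAPDH, POLR2A; bidirectional fit versus DMSO baseline.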

[4] = read-out: Nuclear factor erythroid 2-related factor 2 (Homo sapiens) (UniProt Q16236); test: LTEA_HepaRG_NFE2L2: Life Technologies and Expression Analysis (LTEA) Assay for Nuclear factor erythroid 2-related factor 2 (NFE2L2) Transcription Factor using HepaRG (AID 2283527)
How it was run: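 Differentiated human HepaRG cells in serum-free induction medium were exposed for 48 h to eight concentrations (top 100 uM, half-log dilutions, 0.5% DMSO), in duplicate. NFE2L2 mRNA was quantified by TaqMan qRT-PCR, normalized to ACTB, GAPDH and POLR2A, with bidirectional fitting versus DMSO.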

[5] = read-out: succinate dehydrogenase complex iron sulfur subunit B (SDHB), SDHB (gene 6390); test: LTEA_HepaRG_SDHB: Life Technologies and Expression Analysis (LTEA) Assay for succinate dehydrogenase complex iron sulfur subunit B (SDHB) using HepaRG (AID 2283528)
How it was run: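 A human HepaRG culture in serum-free induction medium received test chemicals for 48 h over an eight-point range capped at 100 uM. SDHB expression change was quantified by qRT-PCR.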

[6] = read-out: Signal transducer and activator of transcription 3 (Homo sapiens) (UniProt P40763); test: LTEA_HepaRG_STAT3: Life Technologies and Expression Analysis (LTEA) Assay for Signal transducer and activator of transcription (STAT3) using HepaRG (AID 2283529)
How it was run: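 Differentiated human HepaRG cells in serum-free induction medium were exposed in duplicate for 48 h to eight half-log concentrations up to 100 uM in 0.5% DMSO. STAT3 mRNA was quantified by TaqMan qRT-PCR, normalized to ACTB, GAPDH and POLR2A, and fitted bidirectionally against DMSO.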

[7] = read-out: solute carrier (SLCO1B1), SLCO1B1 (gene 10599); test: LTEA_HepaRG_SLCO1B1: Life Technologies and Expression Analysis (LTEA) Assay for solute carrier (SLCO1B1) using HepaRG (AID 2283530)
How it was run: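 Gain or loss of SLCO1B1 mRNA is fitted against the 0.5% DMSO vehicle in human HepaRG liver cells treated 48 h at up to 100 uM in half-log steps. Expression comes from qRT-PCR normalized to endogenous controls.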

[8] = read-out: sulfotransferase 2A1 (SULT2A1), SULT2A1 (gene 6822); test: LTEA_HepaRG_SULT2A1: Life Technologies and Expression Analysis (LTEA) Assay for sulfotransferase 2A1 (SULT2A1) using HepaRG (AID 2283531)
How it was run: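 Cells were plated and cultured 48 h, switched to serum-free induction medium, then dosed in duplicate for 48 h (8 concentrations, max 100 uM). RNA was isolated and SULT2A1 expression measured by qRT-PCR; gain or loss of signal fitted relative to DMSO.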

[9] = read-out: Transforming Growth Factor (TGFA), TGFA (gene 7039); test: LTEA_HepaRG_TGFA: Life Technologies and Expression Analysis (LTEA) Assay for Transforming Growth Factor (TGFA) using HepaRG (AID 2283532)
How it was run: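 Differentiated human HepaRG cells, plated 48 h then switched to serum-free induction medium, were exposed in duplicate for 48 h to 8-point half-log series from 100 uM in 0.5% DMSO. TGFA mRNA measured by qRT-PCR, normalized to ACTB/GAPDH/POLR2A, bidirectional fit versus DMSO.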

Measured: AC50

Sequence of Signal transducer and activator of transcription 3 (Homo sapiens) (P40763 whole entry, looked up): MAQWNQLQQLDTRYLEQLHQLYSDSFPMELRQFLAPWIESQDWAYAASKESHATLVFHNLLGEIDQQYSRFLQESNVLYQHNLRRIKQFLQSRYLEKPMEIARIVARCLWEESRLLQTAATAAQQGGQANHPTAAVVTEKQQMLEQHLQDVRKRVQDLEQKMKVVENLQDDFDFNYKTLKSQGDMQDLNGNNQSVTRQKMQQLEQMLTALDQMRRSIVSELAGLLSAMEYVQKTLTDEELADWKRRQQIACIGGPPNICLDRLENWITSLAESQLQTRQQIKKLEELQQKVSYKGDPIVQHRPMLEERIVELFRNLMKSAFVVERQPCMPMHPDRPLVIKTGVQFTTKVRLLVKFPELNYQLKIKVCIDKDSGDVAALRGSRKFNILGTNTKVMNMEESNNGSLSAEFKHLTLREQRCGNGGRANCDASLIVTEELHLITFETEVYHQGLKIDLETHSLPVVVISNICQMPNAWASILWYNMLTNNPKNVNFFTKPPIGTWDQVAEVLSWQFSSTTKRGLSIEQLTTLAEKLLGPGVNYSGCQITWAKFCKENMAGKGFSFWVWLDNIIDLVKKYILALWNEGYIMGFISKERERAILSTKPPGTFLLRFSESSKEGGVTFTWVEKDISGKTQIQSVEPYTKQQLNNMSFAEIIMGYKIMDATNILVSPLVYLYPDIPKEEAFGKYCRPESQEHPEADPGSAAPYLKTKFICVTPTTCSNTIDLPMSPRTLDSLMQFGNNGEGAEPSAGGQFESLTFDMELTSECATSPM
Sequence of Nuclear factor erythroid 2-related factor 2 (Homo sapiens) (Q16236 whole entry, looked up): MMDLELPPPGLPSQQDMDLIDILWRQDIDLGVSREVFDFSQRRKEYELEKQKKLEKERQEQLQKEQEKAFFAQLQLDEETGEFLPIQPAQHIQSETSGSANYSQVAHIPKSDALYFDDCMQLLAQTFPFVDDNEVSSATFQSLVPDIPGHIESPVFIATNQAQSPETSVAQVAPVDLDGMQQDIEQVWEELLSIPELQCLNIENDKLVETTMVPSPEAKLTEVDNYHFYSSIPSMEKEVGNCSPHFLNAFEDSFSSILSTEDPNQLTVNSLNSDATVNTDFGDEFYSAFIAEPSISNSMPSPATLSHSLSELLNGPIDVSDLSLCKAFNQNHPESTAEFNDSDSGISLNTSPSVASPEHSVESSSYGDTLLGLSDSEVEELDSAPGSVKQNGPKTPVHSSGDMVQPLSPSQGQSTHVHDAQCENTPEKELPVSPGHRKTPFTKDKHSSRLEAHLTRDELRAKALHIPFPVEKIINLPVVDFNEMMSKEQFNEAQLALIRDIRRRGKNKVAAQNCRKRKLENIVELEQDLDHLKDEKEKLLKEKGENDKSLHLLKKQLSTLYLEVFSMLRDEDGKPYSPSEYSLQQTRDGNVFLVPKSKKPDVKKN

CCCCOC(=O)[C@@H](C)Oc1ccc(Oc2ccc(C(F)(F)F)cn2)cc1
inactive: [1] | [2] | [3] | [4] | [5] | [6] | [7] | [8] | [9]

CC(C)(C)[C@@H](O)[C@@H](Cc1ccc(Cl)cc1)n1cncn1
inactive: [1] | [2] | [3] | [4] | [5] | [6] | [8] | [9]

N#CSCSc1nc2ccccc2s1
active: [1] 76.7 µM | [2] 32.9 µM | [7] 95.8 µM
inactive: [3] | [4] | [5] | [6] | [8] | [9]

O=C(O)c1ccccc1
inactive: [1] | [2] | [3] | [4] | [5] | [6] | [7] | [8] | [9]

Oc1ccc(C(c2ccc(O)cc2)C(Cl)(Cl)Cl)cc1
active: [1] 92.3 µM | [3] 82.7 µM | [4] 78.2 µM | [5] 80.6 µM | [6] 76.8 µM | [8] 84.3 µM | [9] 80.7 µM
inactive: [2] | [7]

O=C(O)C1(C(=O)Nc2ccc(Cl)cc2Cl)CC1
inactive: [3] | [4] | [6] | [9]
active: [1] 74.3 µM | [2] 7.18 µM | [5] 78.4 µM | [7] 77.1 µM | [8] 87.4 µM

COC(=O)CSc1cc(N=c2sc(=O)n3n2CCCC3)c(F)cc1Cl
inactive: [1] | [2] | [3] | [4] | [5] | [6] | [7] | [8] | [9]

O=C(c1ccc(O)cc1O)c1ccc(O)cc1O
inactive: [1] | [2] | [3] | [4] | [5] | [6] | [7] | [8] | [9]

O=C(Nc1ccc([N+](=O)[O-])cc1Cl)c1cc(Cl)ccc1O
inactive: [4]
active: [1] 5.5 µM | [2] 4.31 µM | [3] 13.4 µM | [5] 2.68 µM | [6] 2.9 µM | [7] 3.28 µM | [8] 5.12 µM | [9] 1.93 µM

CCOC(=O)C(C)Oc1ccc(Oc2cnc3cc(Cl)ccc3n2)cc1 (stereo not given)
active: [1] 17.2 µM | [2] 70 µM | [8] 2.34 µM
inactive: [3] | [4] | [5] | [6] | [7] | [9]

CCCCOC(=O)C(C)Oc1ccc(Oc2ccc(C(F)(F)F)cn2)cc1 (stereo not given)
inactive: [1] | [2] | [3] | [4] | [5] | [6] | [7] | [8] | [9]

CC(=O)[C@H]1CC[C@H]2[C@@H]3CCC4=CC(=O)CC[C@]4(C)[C@H]3CC[C@]12C
active: [1] 38.2 µM | [2] 22.9 µM | [3] 62.1 µM | [5] 88.6 µM | [6] 63.1 µM | [7] 75.2 µM | [8] 38.5 µM | [9] 33.1 µM
inactive: [4]

OB(O)O
inactive: [1] | [2] | [3] | [4] | [5] | [6] | [7] | [8] | [9]

CCCCCCC(C)OC(=O)COc1nc(F)c(Cl)c(N)c1Cl (stereo not given)
inactive: [1] | [2] | [3] | [4] | [5] | [6] | [7] | [8] | [9]

CCOC(=O)COc1cc(-n2ncc(C(F)(F)F)c(C)c2=O)c(F)cc1Cl
inactive: [1] | [2] | [3] | [4] | [5] | [6] | [7] | [8] | [9]

CCCN(CCC)c1c([N+](=O)[O-])cc(C(F)(F)F)c(N)c1[N+](=O)[O-]
active: [1] 27.2 µM
inactive: [2] | [3] | [4] | [5] | [6] | [7] | [8] | [9]

COC(=O)c1ccccc1C(=O)O
inactive: [1] | [2] | [3] | [4] | [5] | [6] | [7] | [8] | [9]

COc1c(Cl)ccc(Cl)c1C(=O)O
inactive: [1] | [2] | [3] | [4] | [5] | [6] | [7] | [8] | [9]

C#C[C@]1(O)CC[C@H]2[C@@H]3CCC4=CC(=O)CC[C@@H]4[C@H]3CC[C@@]21CC
inactive: [1] | [3] | [4] | [5] | [6] | [8] | [9]
active: [2] 0.442 µM | [7] 0.0325 µM

CCCCC(CC)CN1C(=O)C2C3C=CC(C3)C2C1=O (stereo not given)
active: [1] 78.3 µM | [2] 81.3 µM | [8] 86.1 µM
inactive: [3] | [4] | [5] | [6] | [7] | [9]

CCN(CC)C(=O)c1cccc(C)c1
active: [6] 4.39 µM
inactive: [1] | [2] | [3] | [4] | [5] | [7] | [8] | [9]

CC(C)CCCCCCc1ccc(O)cc1
inactive: [1] | [2] | [3] | [4] | [5] | [6] | [7] | [8] | [9]

CCCOC(=O)c1ccc(C(=O)OCCC)nc1
inactive: [1] | [2] | [3] | [4] | [5] | [6] | [7] | [8] | [9]

CCCOC(=O)NCCCN(C)C
inactive: [1] | [2] | [3] | [4] | [5] | [6] | [7] | [8] | [9]

COCCO
inactive: [1] | [2] | [3] | [4] | [5] | [6] | [7] | [8] | [9]

COC(=O)c1ccc(I)cc1S(=O)(=O)NC(=O)Nc1nc(C)nc(OC)n1
inactive: [1] | [2] | [3] | [4] | [5] | [7] | [8] | [9]

CCSC(=O)N(CC(C)C)CC(C)C
inactive: [1] | [2] | [3] | [4] | [5] | [6] | [7] | [8] | [9]

C=CCOC(Cn1ccnc1)c1ccc(Cl)cc1Cl (stereo not given)
active: [1] 31.3 µM | [2] 29 µM | [3] 50 µM | [4] 21.8 µM | [7] 35 µM | [8] 36.4 µM | [9] 50 µM
inactive: [5] | [6]
